# Measurements taken from ChEMBL document CHEMBL3988442, “University of Dundee, Small-Polar-MMV Screening Library” (2021).
# Out of some 69,000 compounds screened, about 950 (1.4%) showed an effect of 50% or more. The sample as a whole holds a higher share of strong results than the screen did.
# System: Mycobacterium tuberculosis
# Experiment: Cornell M. t heat shock assay; further: in the data most compounds retested in dose-response had high values
# Type: functional, organism-based
# Design: dose or concentration left out as unconfirmed
row,SMILES,Percent Effect [%]
1,Cc1ccc(N2CCC3(CC2)CNC(=O)CO3)nn1.O=C(O)C(F)(F)F,-15.23
2,CN1CCN(Cc2cccnc2)C(=O)C12CCN(Cc1ccco1)CC2.O=C(O)C(F)(F)F.O=C(O)C(F)(F)F.O=C(O)C(F)(F)F,5.064
3,CC(=O)N1CCN(c2cc(C3CCNCC3)ccn2)CC1.Cl.Cl,2.778
4,O=C(O)C(F)(F)F.O=C(O)C(F)(F)F.c1cncc(OCC2CN(Cc3ccsc3)Cc3nccn3C2)c1 (configuration not stated),-18.26
5,CCCn1cc(-c2cc(-c3cc(CC)n[nH]3)c(C#N)c(N)n2)c(C)n1,41.25
6,Cl.O=C1CC2(CCCNC2)C(=O)N1Cc1cccc(F)c1 (configuration not stated),-11.34
7,O=c1[nH]c(N2CCCCC2)nc2c1CCN(Cc1cccnc1)C2,-9.833
8,Clc1ccc2cccnc2c1CN1CCCC(Cn2cncn2)C1 (configuration not stated),18.36
9,Cc1ccc(CNCc2cccc3cccnc23)c(OC2CCOC2)c1 (configuration not stated),87.35
10,Cc1ccc(CN2CCC3(CC2)CCN(C(=O)c2cccnc2)C3)o1.O=C(O)C(F)(F)F,41.04
11,Cc1nc(C2CCN(C)CC2)cc(N2CCOc3ccc(Cl)cc3C2)n1,-13.3
12,COCCN1CCCC1c1nccnc1Nc1nccs1 (configuration not stated),-9.826
13,COc1cccc2sc(N3CCN(C(=O)c4cc(C)on4)CC3)nc12,101.6
14,Cc1cccc(CN2CCc3nnc(Cn4cccc4)n3CC2)n1.O=C(O)C(F)(F)F,-14.44
15,CS(=O)(=O)c1ccc(C(=O)N2CCCC(n3ccnc3)C2)cc1 (configuration not stated),8.305
16,CC(C)Cc1cc(C(=O)NCC2CCCN(Cc3ccco3)C2)on1 (configuration not stated),16.01
17,CC(C)c1nc2c(n1C)CCN(Cc1nc(-c3ccoc3)no1)C2,-1.716
18,Cc1cc2nc(C(C)C)cc(NCCc3cccn3C)n2n1,51.31
19,O=C(NCc1ccccn1)[C@@H]1COC[C@H]2CN(C3CCC3)C[C@H]21.O=C(O)C(F)(F)F.O=C(O)C(F)(F)F,3.202
20,COc1cccc(CN2CCC3(CCN(C(=O)[C@H]4CCCO4)CC3)C2)c1.O=C(O)C(F)(F)F,-2.359
21,O=C(NC1CC2(CCN(CCO)CC2)Oc2ccccc21)c1csnn1 (configuration not stated),10.49
22,CCN1Cc2cc(F)ccc2N(C(C)=O)CCC1=O,51.48

row,SMILES,Percent Effect [%]
1,CCOCc1cnc2n1CCN(C(=O)Cc1cccs1)C2C (configuration not stated),-15.31
2,Cc1nc[nH]c1C(=O)N1CCC2(CC1)CN(CCN(C)C)C(=O)O2,17.79
3,Cc1cc2nc(C(C)C)cc(NCCc3ccncc3)n2n1,5.483
4,CN(C)CCOCC1CN(Cc2ccccn2)Cc2nnn(C)c21.O=C(O)C(F)(F)F.O=C(O)C(F)(F)F.O=C(O)C(F)(F)F (configuration not stated),-27.07
5,Cl.O=C(c1cccnc1)N1CCC2(CC1)CNc1c(F)cccc12,4.233
6,CC1CN(Cc2nccn2C)CCN1c1ccc2nncn2n1 (configuration not stated),-15.38
7,c1csc(-c2noc(CNCCn3cccn3)n2)c1,-3.991
8,O=C(O)C(F)(F)F.c1ccc(N2CCCC3(CCN(Cc4cccs4)C3)C2)nc1 (configuration not stated),-4.42
9,Cc1nc(N)cc(N2CCCC(COc3cccc(F)c3)C2)n1 (configuration not stated),95.51
10,CNC(=O)[C@H]1C[C@@H]2CN(Cc3cccnc3OC)C[C@@H]2N1C(C)=O.O=C(O)C(F)(F)F.O=C(O)C(F)(F)F,-6.106
11,O=C(CN1CCCC(c2ccn[nH]2)C1)Nc1nc2c(s1)CCC2 (configuration not stated),104
12,CCN1C(=O)CCC12CCCN(Cc1nccs1)CC2.O=C(O)C(F)(F)F (configuration not stated),-119
13,CCCN(C(=O)c1cnc(C)cn1)c1nc2c(s1)CCc1c-2cnn1C,-19.73
14,COc1ccc(CN2CCC(c3cc(O)nc(C)n3)C2)c(OC)c1.O=C(O)CC(O)(CC(=O)O)C(=O)O (configuration not stated),-19.34
15,c1cncc(O[C@H]2COCCN(Cc3c[nH]c4ccccc34)C2)c1,58.82
16,CS(=O)(=O)NC[C@@H]1OC[C@H]2CN(Cc3ccccc3)CC[C@H]21.O=C(O)C(F)(F)F,25.84
17,O=C(O)CCC(=O)N1CCC(c2noc3cc(F)ccc23)CC1,69.92
18,CC(=O)N1N=C(c2ccccc2)OC1C(=O)NCCc1cccc(Cl)c1 (configuration not stated),-5.794
19,CCN1CCC2(CC1)CC(NCc1cccs1)c1ccccc1O2.O=C(O)C(F)(F)F.O=C(O)C(F)(F)F (configuration not stated),-24.55
20,CS(=O)(=O)CCNCc1ccc(OCc2cscn2)cc1,-2.969
21,CC1CN(CC(=O)NC2CCCC2)CCN1c1ccc2nncn2n1 (configuration not stated),176.2
22,CCC(NC(=O)Nc1ccc(OC)c(C)c1)c1noc(C)n1 (configuration not stated),14

row,SMILES,Percent Effect [%]
1,CC(=O)N1CCN(Cc2nccs2)CC2(CC(=O)N(C)C2)C1.O=C(O)C(F)(F)F (configuration not stated),-21.46
2,Cl.Cl.Cn1cc(C(=O)NCc2cncc3c2CCN(c2ccccn2)C3)cn1,-14.06
3,Cc1ccc(N2CCN(C(=O)CN3C[C@@H]4CC[C@H]3C4)CC2=O)cc1,-8.228
4,COc1ccc(CN2CC(O)CN(C(=O)OCC(C)C)CC2=O)cc1 (configuration not stated),43.83
5,CCc1noc(CN2CCN(C(=O)c3ccccn3)CC2)n1,7.072
6,CS(=O)(=O)N1CC[C@H]2OCC[C@@]2(C(=O)NCCc2ccccn2)C1.O=C(O)C(F)(F)F,-5.552
7,O=C(NCCc1ccccn1)[C@@]12CCO[C@@H]1CCN(c1ncccn1)C2,-5.799
8,Cl.O=c1c2sccc2nc2n1CCN(Cc1ccccc1C(F)(F)F)CC2,24
9,COc1cc(C)cc(C(C(=O)O)N(C)Cc2ccon2)c1OC (configuration not stated),14.77
10,CC(C)(O)CN1CC(C)(C)CN(C(=O)CCc2ccccc2)CC1=O,52.03
11,CN(C)C(CNC(=O)c1cc2c([nH]c1=O)CCCC2=O)c1ccsc1 (configuration not stated),-5.178
12,COCC(C)NCc1nc(-c2ccc(C)cc2)c(-c2ccccn2)[nH]1 (configuration not stated),76.34
13,Cn1cnc2ccc(NC(=O)CCCn3cccn3)cc2c1=O,5.614
14,CC(Cn1cccn1)NCc1nc(-c2ccccn2)no1 (configuration not stated),-7.12
15,CCS(=O)(=O)N1CC[C@H]2CO[C@H](CN(C)C)[C@H]2C1.O=C(O)C(F)(F)F,-39.84
16,O=c1c(-c2ccnc(N3CCCC[C@@H]3CO)n2)cnc2sccn12,-1.826
17,Cl.Cn1ccnc1C1(O)CCN(C(=O)Cc2ccccc2)CC1,-18.55
18,Cc1cnn(CC2CCCN2CC(=O)Nc2nncs2)c1 (configuration not stated),-6.011
19,CC(OCC1CC1)C(=O)Nc1ccn(Cc2ccccc2)n1 (configuration not stated),-11.4
20,CNC(=O)c1cc(C2CCCN2)n[nH]1.Cl (configuration not stated),10.86
21,CN1CCN(C)C2(CCN(Cc3ccsc3)CC2)C1=O.O=C(O)C(F)(F)F,-19.83
22,CC(=O)N1[C@H](CN(C)C)C[C@@H]2CN(C(=O)c3cnc(C)cn3)CC[C@@H]21.O=C(O)C(F)(F)F,-17.11

row,SMILES,Percent Effect [%]
1,CN(CCc1ccccn1)S(=O)(=O)N1CCCC1c1ccco1 (configuration not stated),16.77
2,N#Cc1cccc(CN2Cc3nccn3CC(COCC3CC3)C2)c1.O=C(O)C(F)(F)F (configuration not stated),-23.01
3,Cc1nc(COC[C@@H]2CC[C@H]3[C@H](CCN3c3ccccn3)O2)cs1.O=C(O)C(F)(F)F,-8.365
4,COCc1ccc(C(=O)N2CCC(c3cc4nccnc4[nH]3)CC2)cc1,64.38
5,CCCN1C[C@H]2CC[C@@H]1CN(c1nnc(C(C)C)s1)C2,23.85
6,COc1ccc(C2CCCN2S(=O)(=O)N(C)C)cc1 (configuration not stated),-0.3722
7,CCc1onc(C)c1C(=O)N1CCC(c2cc3ncccc3cn2)CC1,13.11
8,O=C(NCc1ccccn1)[C@H]1COC[C@H]2CN(C3CCCC3)C[C@H]21.O=C(O)C(F)(F)F.O=C(O)C(F)(F)F,-26.6
9,N#Cc1ccc(N2CCC3(CCC(=O)N3Cc3cccnc3)CC2)nc1.O=C(O)C(F)(F)F.O=C(O)C(F)(F)F,16.15
10,Cc1ccc(CN2Cc3ccccc3O[C@]3(CC[C@H](CO)CC3)C2)s1.Cl,-7.456
11,Cc1cccnc1C(Cc1ccsc1)NCc1cnc(N(C)C)nc1 (configuration not stated),69.2
12,CCNC(=O)NC(=O)CNC(C)(C)c1ccc2c(c1)OCCO2,11.57
13,CC(C)c1nn(C)c(N(C)C)c1CNCc1cccc2cccnc12.Cl,16.12
14,COc1cccc(CNC2CCCOc3cc(C)ccc32)n1 (configuration not stated),-23.35
15,Cn1c(CCNc2nccnc2C#N)nc2cc(Cl)ccc21,-3.646
16,CC(C1CCN(Cc2c(Cl)cncc2Cl)CC1)N1CCOCC1 (configuration not stated),-44.11
17,CCn1ccc2ccnc(CC3CN(C(=O)Cn4ccnc4C)C3)c21.O=CO,-10.71
18,CC(Cn1cncc1-c1cnn(Cc2ccccc2)c1)N1CCCCC1.Cl (configuration not stated),-9.415
19,Cc1csc(CN(C)c2cc(C)nc3c(C)c(C)nn23)n1,96.63
20,Fc1cnc(N2CCCC3(CN(Cc4ccncc4)CCO3)C2)nc1.O=C(O)C(F)(F)F.O=C(O)C(F)(F)F (configuration not stated),10.78
21,C=C/C=c1\c(=C/C)oc2c(NCc3ccccc3)nc(C)nc12,104.3
